Here are results for 35 compounds from PubChem BioAssay (NCATS).

Test [1] has as its target Retinaldehyde dehydrogenase 3 (Homo sapiens) (UniProt P47895). In words: qHTS for Inhibitors of the Aldehyde Dehydrogenase Family (ALDH1A3) Confirmatory screens (AID 2061311). Also: nearly all actives have a fitted effect of over 60% in size.
The target is the same in test [2]. In words: qHTS for Inhibitors of the Aldehyde Dehydrogenase Family (ALDH1A3) Primary screen (AID 2061315). (Quantitative high-throughput screening tests each substance at several concentrations.)
The target of test [3] is Aldehyde dehydrogenase 1A1 (Homo sapiens) (UniProt P00352). Put plainly: qHTS for Inhibitors of the Aldehyde Dehydrogenase Family (ALDH1A1) Confirmatory screens (AID 2061316). Also: nearly all actives have a fitted effect of over 65% in size.
In test [4] the target is Retinal dehydrogenase 2 (Homo sapiens) (UniProt O94788). In words: qHTS for Inhibitors of the Aldehyde Dehydrogenase Family (ALDH1A2) Confirmation screens (AID 2061314). Also: nearly all actives have a fitted effect of over 65% in size.

Records with an inconclusive call do not appear. Unmarked numbers belong to inactive results. The source made the active and inactive calls. Calls follow the shape of the dose curve; as a rule, active = well fitted inhibition curve with a large enough effect; inconclusive = small, poorly fitted or top-dose-only effect; inactive = no such curve, though single readings can be large or run the other way.
Potency is read from the fitted curve at half-maximal effect.

Turning to `FC(F)(F)c1ccccc1-c1nc(NCc2ccc(-c3ccccc3)cc2)c2ccccc2n1`, the Potency in test [1] was 3.57 µM (active). In addition, the Potency result in test [2] and in test [3] was “inactive” each time.
In the case of `CC(C)(C)C(=O)N1CCN(c2cccc(Nc3nn4c(=O)c5ccccc5nc4s3)c2)CC1`, the Potency was 28.3 µM (active) in test [1], 25.2 µM (active) in test [4] and 7.98 µM (active) in test [3]. The Potency entry in test [2] is “inactive”.
`Cc1csc(CNc2ncnc3cc(-c4ccc5c(c4)OCO5)ccc23)n1`: the Potency in test [1] was 7.94 µM (active); in test [3], 11.3 µM (active). Besides, the Potency entry in test [2] was “inactive”.
For `COC(=O)CCSC/C=C(\C)CCn1cc(CCc2ccc(-c3ccccc3)cc2)nn1`, in that order: 8.96 µM (active), 4.49 µM (active) and “inactive”.
With `Cc1sc(NC(=O)Cc2ccc3c(c2)OCO3)nc1-c1ccc2c(c1)CCN2C`, the Potency in test [1] was 11.3 µM (active); in test [4] it was 12.7 µM (active); in test [3], 3.57 µM (active).
`Cc1c(C(=O)OC[C@H]2CCCO2)[nH]c2c1C(=O)CC(c1ccco1)C2` (some centres undefined): the results for the Potency in test [1], in test [4] and in test [3] were 12.7 µM (active), 4 µM (active) and 1.42 µM (active), respectively. Also, the Potency result in test [2] is “inactive”.
For the compound `Cc1c(C(=O)OCC2CCCC2)[nH]c2c1C(=O)CC(c1ccco1)C2` (centres undefined), the Potency was 15.8 µM (active) in test [1], 3.57 µM (active) in test [4] and 1.13 µM (active) in test [3]. Further, in test [2], the Potency entry was “inactive”.
Consider `S=C(NCCCc1cnc[nH]1)NCCCN(Cc1ccccc1)c1ccc(Br)cn1`, for which the Potency result in test [1] and in test [2] was “inactive” each time.
As for `O=C(c1ccccc1O)N(Cc1ccco1)Cc1ccco1`, the Potency is 12.7 µM (active) in test [1] and 11.3 µM (active) in test [4]. Moreover, the Potency entry in test [2] was “inactive”.
Consider `Nc1ccc(CNc2ccc([S+](=O)([O-])Nc3nccs3)cc2)c(O)c1`, for which the Potency in test [1] was 5.04 µM (active); in test [4], 17.9 µM (active); in test [3], 3.18 µM (active).
On to `N#Cc1cccc(OC2=NS(=O)(=O)c3ccccc32)c1`, for which the Potency is 12.7 µM (active) in test [1] and 5.04 µM (active) in test [3]. Also, the Potency result in test [2] was “inactive”.
On to `Cc1cc(C)nc(NC(=S)N2CCN(c3ccc4nccn4c3)CC2)c1`, for which the values for the Potency in test [1], in test [4] and in test [3] were 10.1 µM (active), 14.2 µM (active) and 7.12 µM (active), respectively. Besides, the Potency entry in test [2] is “inactive”.
For the compound `COc1cc(/C=C(\C#N)C(=O)Nc2ccc(C(=O)O)cc2)ccc1OC(=O)c1cccc(F)c1`, the Potency in test [1] was 15.8 µM (active). Further, the Potency entry in test [4] and in test [3] was “inactive” in each case.
Regarding `NC(=O)C1CCN(c2nc(-c3ccc(-c4ccccc4)cc3)cs2)CC1`, in test [1], the Potency was 28.3 µM (active). Further, the Potency entry in test [4], in test [2] and in test [3] was “inactive” in each case.
For `CC(=O)N1CCN(c2ccc(NS(=O)(=O)c3ccc4c(c3)CC(=O)N4)cc2)CC1`, the Potency result in test [1], in test [4] and in test [2] was “inactive” each time.
For the compound `CC(=O)Nc1sc2c(c1-c1cccc3[nH]ncc13)CCNC2`, the figures for the Potency in test [1], in test [4] and in test [3] were 12.7 µM (active), 10.1 µM (active) and 11.3 µM (active), respectively.
As to `Cc1cc(C)nc(NC(=S)N2CCN(c3cccc4cnccc34)CC2)c1`, the Potency in test [1] is 20.1 µM (active); in test [4], 8.96 µM (active); in test [3], 10.1 µM (active).
For `CC(=O)NC(C)c1cc(Cl)c2ccccc2c1O` (centres undefined), in that order: 3.18 µM (active), 12.7 µM (active) and 4 µM (active).
For `Cc1ccc(S(=O)(=O)Nc2cc(S(=O)(=O)c3ccc(C)cc3)c(O)c3cccnc23)cc1`, the Potency is 1.13 µM (active) in test [1], 2.01 µM (active) in test [4] and 1.42 µM (active) in test [3].
For the compound `Oc1ccc(Nc2ccccc2F)c2cccnc12`, the Potency in test [1] was 7.98 µM (active); in test [2] it was 1.26 µM (active). The Potency entry in test [3] was “inactive”.
On to `O=S1(=O)Nc2c(ccc3cccnc23)-c2ccccc21`, for which the Potency in test [1] was 8.96 µM (active); in test [4], 12.7 µM (active). For the same compound, in test [3], the Potency entry is “inactive”.
For `Nc1nc2c(s1)C(c1ccccc1Cl)CC(=O)N2` (centres undefined), the Potency in test [1] was 5.65 µM (active). For the same compound, the Potency entry in test [2] was “inactive”.
With `CC(=O)Nc1sc2c(c1-c1nccs1)CCNC2`, the Potency entry in test [1], in test [4] and in test [2] was “inactive” each time.
As for `CC(=O)Nc1sc2c(c1-c1ccccc1)CCN(C(=O)OC(C)(C)C)C2`, the Potency result in test [1] and in test [2] was “inactive” in each case. Also, in test [3], the Potency was 7.98 µM (active).
Consider `CC(=O)Nc1ccc(OCc2cccc(-c3nc4ccccc4c(=O)n3Cc3ccco3)c2)cc1`, for which the results for the Potency in test [1], in test [4] and in test [3] were 15.8 µM (active), 7.98 µM (active) and 2.83 µM (active), respectively. Also, in test [2], the Potency result was “inactive”.
On to `COc1ccc(-c2ccc(C)cc2)cc1CC(=O)N(C)C(C)c1ccco1` (centres undefined), for which the Potency in test [1] is 2.01 µM (active); in test [4] it was 6.31 µM (active); in test [3] it was 11.3 µM (active).
On to `O=C(Nc1sc2c(c1-c1nc3ccccc3s1)CCNC2)C(F)(F)F`, for which the Potency entry in test [1] and in test [2] was “inactive” throughout. Besides, in test [4], the Potency is 28.3 µM (active).
Turning to `COc1ccc2ccccc2c1CN(C)CC(=O)Nc1ccc(N2CCOCC2)cc1`, the Potency in test [1] was 11.3 µM (active); in test [4], 11.3 µM (active); in test [3] it was 7.98 µM (active).
With `Cc1ccn2c(Nc3ccc4c(c3)OCO4)c(-c3ccccn3)nc2c1`, the Potency in test [1] is 17.9 µM (active). For the same compound, the Potency result in test [2] was “inactive”.
As for `NC(=O)c1cccc(-c2cnc3c(O)ccc(C(=O)O)c3c2)c1`, the Potency in test [1] is 11.3 µM (active); in test [4] it was 4.49 µM (active); in test [3] it was 8.96 µM (active). Also, the Potency entry in test [2] is “inactive”.
`Oc1cc(-c2cccnc2)cc2cccnc12`: in test [1], the Potency was 4.49 µM (active). The Potency result in test [4] and in test [2] was “inactive” each time.
As to `O=C(Cc1ccccc1)Nc1sc2c(c1C(=O)Nc1ccc(Cl)cc1)CCCC2`, the Potency entry in test [1] and in test [2] was “inactive” each time. The Potency in test [4] was 4 µM (active); in test [3] it was 11.3 µM (active).
Take `N#Cc1ccc(N2CCN(S(=O)(=O)c3ccc4c(c3)CC(=O)N4)CC2)cc1`: the Potency in test [1] is 15.8 µM (active). For the same compound, the Potency result in test [2] and in test [3] was “inactive” in each case.
Turning to `Cc1ccc(-c2ccnc(N3CCC(C(N)=O)CC3)n2)cc1`, in test [1], the Potency is 5.04 µM (active). In addition, in test [2], the Potency entry is “inactive”.
Take `O=C1Cc2cc(S(=O)(=O)N3CCN(c4ccc(Br)cc4)CC3)ccc2N1`: the Potency entry in test [1] and in test [2] was “inactive” in each case. Besides, the Potency in test [4] is 20.6 µM (active).
